Test results as given in publication PMC5540273 (PLoS ONE, 2017).

Columns and labels:
Details in all cases: concentration: 1 μM, replicates: in singlicate; n = 1
PKMYT1 = tested on: PKMYT1
PKN1 = tested on: PKN1
PKN2 = tested on: PKN2
PLK1 = tested on: PLK1
PLK2 = tested on: PLK2
PLK3 = tested on: PLK3
PLK4 = tested on: PLK4
PRKCD = tested on: PRKCD
PRKCE = tested on: PRKCE
PRKCH = tested on: PRKCH
PRKCI = tested on: PRKCI
PRKCQ = tested on: PRKCQ
PRKD1 = tested on: PRKD1
PRKD2 = tested on: PRKD2
PRKD3 = tested on: PRKD3
PRKG1 = tested on: PRKG1
PRKG2 = tested on: PRKG2
PRKR = tested on: T1, PRKR
T1 construct: gene EIF2AK2

PRKX = tested on: PRKX
PRP4 = tested on: PRP4
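Further: KINOMEscan kinase panel screen.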

| Structure (SMILES) | %Inh (PKMYT1) | %Inh (PKN1) | %Inh (PKN2) | %Inh (PLK1) | %Inh (PLK2) | %Inh (PLK3) | %Inh (PLK4) | %Inh (PRKCD) | %Inh (PRKCE) | %Inh (PRKCH) | %Inh (PRKCI) | %Inh (PRKCQ) | %Inh (PRKD1) | %Inh (PRKD2) | %Inh (PRKD3) | %Inh (PRKG1) | %Inh (PRKG2) | %Inh (PRKR) | %Inh (PRKX) | %Inh (PRP4) |
| --- | --- | --- | --- | --- | --- | --- | --- | --- | --- | --- | --- | --- | --- | --- | --- | --- | --- | --- | --- | --- |
| CN1c2ccc(CNc3ccc(F)cc3)cc2-c2c(cnn2C)S1(=O)=O | 0% | 0% | 0% | 11% | 15% | 11% | 0% | 0% | 5% | 0% | 0% | 12% | 17% | 0% | 0% | 0% | 0% | 0% | 0% | 11% |
| N#Cc1c(N2CCOCC2)sc(-c2ccn[nH]2)c1-c1ccc(Cl)cc1 | 10% | 17% | 0% | 24% | 20% | 15% | 19% | 0% | 0% | 2% | 1% | 11% | 0% | 0% | 16% | 0% | 8% | 0% | 12% | 56% |
| COc1ccc(CNC(=O)NC2CCN(c3ccnc(Nc4ccc(OC)cc4)n3)C2)cc1 (centres unmarked) [GSK1379727] | 2% | 0% | 0% | 0% | 0% | 0% | 0% | 0% | 15% | 17% | 12% | 0% | 0% | 8% | 0% | 0% | 0% | 0% | 11% | 23% |
| CCn1cnc2c(N)ncnc21 [GW345098] | 5% | 20% | 0% | 0% | 7% | 18% | 27% | 0% | 18% | 9% | 13% | 0% | 9% | 0% | 23% | 13% | 0% | 0% | 0% | 1% |
| COc1ccc(Nc2ncc(C#N)c(Nc3ccccc3C(N)=O)n2)cc1N1CCN(C)CC1.Cl [GSK1558669] | 41% | 83% | 78% | 100% | 100% | 100% | 99.8% | 94% | 94.4% | 86% | 96.6% | 96.5% | 93.1% | 89% | 99% | 76% | 54% | 87% | 52% | 79% |
| [2H]C([2H])(c1cccc(C(F)(F)F)c1C)n1ccn2c(=O)nc(N3CCOCC3)cc12 [GSK2336394] | 0% | 39% | 0% | 0% | 0% | 0% | 0% | 6% | 2% | 0% | 22% | 9% | 17% | 4% | 27% | 0% | 0% | 0% | 14% | 18% |
| Nc1nc(-c2ccc3c(N)n[nH]c3c2)cc(N2CCCC2)n1 [GSK2227430] | 0% | 10% | 0% | 0% | 0% | 0% | 0% | 0% | 0% | 5% | 0% | 18% | 0% | 0% | 13% | 0% | 75% | 0% | 1% | 46% |
